The text below walks through data of PubChem BioAssay.

A short description of assay [1]: compound effects on lung adenocarcinoma cell viability – A549, calcein-AM fluorescence, 48 h, basal, profiling panel (AID 1162). Also: test concentration not given here. Conditions: higher = more signal.
Assay [2] can be described thus: compound effects on differentiated 3T3-L1 adipocyte viability – cell-based, 3T3-L1 adipocytes, calcein-AM fluorescence, 48 h, basal, profiling panel (AID 1163). Also: test concentration not given here. Conditions: 3T3-L1 adipocytes viability, higher = more signal.
Assay [3] in a line: compound effects on hepatocellular carcinoma cell viability – HepG2, calcein-AM fluorescence, 48 h, basal, profiling panel (AID 1164). Also: test concentration not given here. Conditions: higher = more signal.
A short description of assay [4]: compound effects on multiple myeloma cell viability – MM1S, calcein-AM fluorescence, 48 h, basal, profiling panel (AID 1165).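 Also: viability of MM1S multiple myeloma cells under basal unstimulated conditions; test concentration not given here.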 Particulars: higher = more signal.
A short description of assay [5]: calcein-AM signal in unstimulated myeloma cells – cell-based, calcein-AM fluorescence, 48 h, PK04 Diversity Set, profiling panel (AID 1166).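 Also: cells grown under basal conditions without added stimulus; test concentration not given here.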 Particulars: RPMI8226 myeloma viability, higher = more signal.
A short description of assay [6]: JC-1 mitochondrial signal, unstimulated HepG2 cells – cell-based, JC-1 fluorescence, 24 h, 100 nL compound, profiling panel (AID 1167). Also: test concentration not given here. Particulars: HepG2 mitochondrial potential, higher = more signal.
A short description of assay [7]: JC-1 mitochondrial signal, unstimulated adipocytes – cell-based, JC-1 fluorescence, 3T3-L1 adipocytes, 24 h, 100 nL compound, profiling panel (AID 1168). Also: test concentration not given here. Particulars: JC-1 mitochondrial fluorescence, higher = more signal, called active from +8 up or from −8 down.
The nature of assay [8]: JC-1 mitochondrial signal, unstimulated myeloma cells – cell-based, JC-1 fluorescence, RPMI8226, 24 h, 100 nL compound, profiling panel (AID 1169). Also: test concentration not given here. Particulars: JC-1 mitochondrial potential fluorescence, higher = more signal.
Assay [9] in a line: JC-1 mitochondrial signal, unstimulated MM1S myeloma – cell-based, JC-1 fluorescence, 24 h, 100 nL compound, profiling panel (AID 1170). Also: test concentration not given here. Particulars: MM1S mitochondrial potential, higher = more signal.
A short description of assay [10]: resazurin metabolic signal in A549 cells – cell-based, resazurin fluorescence, 24 h, PK04 Diversity Set, profiling panel (AID 1171). Also: test concentration not given here. Particulars: A549 viability, higher = more signal, called active from +8 up or from −8 down. (In general: The colour change of resazurin is a common sign of viable cells or microbes.)
Assay [11] can be described thus: resazurin metabolic signal in HepG2 cells – cell-based, resazurin fluorescence, 24 h, PK04 Diversity Set, profiling panel (AID 1172). Also: test concentration not given here. Conditions: HepG2 viability, higher = more signal.
The nature of assay [12]: budding yeast growth changes without added modifier – OD600, strain BY4716, 24 h, basal condition, primary screen (AID 1173). Conditions: S. cerevisiae BY4716 growth, OD600, 24 h; higher = more signal, called active from +8 up or from −8 down.
A short description of assay [13]: viability profiling in MM1S myeloma cells – cell-based, resazurin fluorescence, basal, 24 h, PK04 Diversity Set, profiling panel (AID 1174). Also: test concentration not given here. Conditions: higher = more signal, called active from +8 up or from −8 down.
Assay [14] has as its target Dihydroorotate dehydrogenase (quinone), mitochondrial (Plasmodium falciparum (isolate 3D7)) (UniProt Q08210). In words: inhibition of P. falciparum DHODH – biochemical, C-terminal His tag, absorbance 600 nm, primary screen (AID 1175).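 Also: recombinant parasite enzyme with a five histidine tag at its C terminus; test concentration not given here.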 Particulars: PfDHODH enzyme, DCIP absorbance 600 nm; higher = more signal, called active from +8 up or from −8 down.
Assay [15] can be described thus: inhibition of PAO1 biofilm formation – strain PAO1, LB-PBS medium, absorbance 600 nm, primary screen (AID 1176). Also: test concentration not given here. Particulars: P. aeruginosa PAO1 growth/biofilm, A600, 12 h; higher = more signal.
A short description of assay [16]: growth modulation of vineyard yeast isolate – strain RM11-1a, OD600, basal, 24 h, primary screen (AID 1177).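 Also: cultures grown under basal conditions with no added stressor; test concentration not given here.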 Particulars: S. cerevisiae RM11-1a growth, OD600, 24 h; higher = more signal, called active from +8 up or from −8 down.
Assay [17] in a line: growth of efflux-deficient E. coli DRC39 – strain DRC39, OD650, 24 h, E. coli filamentation inducers, primary screen (AID 1178).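 Also: growth measured as culture turbidity by optical density at 650 nm; test concentration not given here.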 Conditions: E. coli DRC39 acrAB, higher = more signal, called active from +8 up or from −8 down.
Assay [18] is described as follows: growth of efflux-deficient E. coli DRC39 – strain DRC39, OD650, 48 h, E. coli filamentation inducers, primary screen (AID 1179).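 Also: screen aims at cell division blockers that make cells filament.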 Particulars: E. coli DRC39 delta-acrAB growth, higher = more signal, called active from +8 up or from −8 down.
A short description of assay [19]: viability profiling in RPMI8226 myeloma cells – cell-based, resazurin fluorescence, basal, 24 h, PK04 Diversity Set, profiling panel (AID 1180).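 Also: RPMI8826 multiple myeloma cell line at 5000 cells per well; test concentration not given here.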 Particulars: higher = more signal.
For assay [20], the target named is E3 ubiquitin-protein ligase XIAP (Homo sapiens) (UniProt P98170). In words: small molecules binding XIAP protein – biophysical, small-molecule microarray, fluorescence 635 nm, primary screen (AID 1181).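 Also: score merges 667 nm emission and signal to noise over triplicate slides.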 Particulars: higher = more signal.

Activity calls are given as the source filed them. Unless noted, no rule for the calls is given here.

Sequence of E3 ubiquitin-protein ligase XIAP (Homo sapiens) (P98170 whole entry, looked up): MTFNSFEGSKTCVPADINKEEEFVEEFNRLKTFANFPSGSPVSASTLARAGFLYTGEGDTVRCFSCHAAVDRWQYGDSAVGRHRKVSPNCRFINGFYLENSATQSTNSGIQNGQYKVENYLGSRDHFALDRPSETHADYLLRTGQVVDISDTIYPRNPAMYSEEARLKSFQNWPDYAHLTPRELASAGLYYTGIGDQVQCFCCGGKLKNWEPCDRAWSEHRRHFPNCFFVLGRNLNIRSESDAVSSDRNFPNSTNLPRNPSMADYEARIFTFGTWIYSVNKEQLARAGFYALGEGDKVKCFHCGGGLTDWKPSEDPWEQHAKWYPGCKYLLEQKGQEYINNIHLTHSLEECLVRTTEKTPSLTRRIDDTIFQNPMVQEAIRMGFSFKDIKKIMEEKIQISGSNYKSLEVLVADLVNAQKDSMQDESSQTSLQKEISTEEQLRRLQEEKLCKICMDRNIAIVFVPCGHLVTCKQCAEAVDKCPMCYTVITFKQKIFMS
Sequence of Dihydroorotate dehydrogenase (quinone), mitochondrial (Plasmodium falciparum (isolate 3D7)) (Q08210 whole entry, looked up): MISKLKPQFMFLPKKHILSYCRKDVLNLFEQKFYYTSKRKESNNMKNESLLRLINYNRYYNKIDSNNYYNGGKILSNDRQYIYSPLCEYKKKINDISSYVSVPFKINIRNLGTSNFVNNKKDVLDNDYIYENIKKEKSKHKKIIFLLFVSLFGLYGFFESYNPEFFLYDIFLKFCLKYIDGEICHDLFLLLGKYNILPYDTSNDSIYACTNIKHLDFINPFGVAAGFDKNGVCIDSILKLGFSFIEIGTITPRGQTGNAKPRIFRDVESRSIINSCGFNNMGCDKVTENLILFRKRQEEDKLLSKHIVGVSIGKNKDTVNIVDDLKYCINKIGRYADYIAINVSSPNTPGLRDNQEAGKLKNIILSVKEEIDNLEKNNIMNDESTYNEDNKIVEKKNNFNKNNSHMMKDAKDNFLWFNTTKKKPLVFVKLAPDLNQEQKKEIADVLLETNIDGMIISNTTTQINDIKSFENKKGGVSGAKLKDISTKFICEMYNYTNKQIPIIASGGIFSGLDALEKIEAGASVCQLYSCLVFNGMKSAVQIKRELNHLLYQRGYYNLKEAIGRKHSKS

Take `C=C(/C(=C/C[C@@H](OC(C)=O)c1cccc(OCCO)c1)c1cc(C(=O)OC)ccc1OC)C(C)C`: the z-score in [1] was -0.0413; in assay [2] it was 0.0983; in assay [3], -0.159; in [4], -0.881; in [5], -0.264; in assay [6], 1.86. In addition, the z-score in [7] is -0.789 (inactive); in assay [8] it was 0.373; in assay [9], -0.682; in [10] it was 2.17 (inactive); in assay [11], 1.47; in assay [12], -0.0321 (inactive). The z-score in assay [13] is 0.172 (inactive); in assay [15], -0.153 (inactive); in assay [16] it was 0.258 (inactive); in [17] it was 0.233 (inactive); in assay [18], 0.547 (inactive); in assay [19] it was 0.883. In addition, the composite z-score in assay [14] was -1.4 (inactive); in assay [20], -0.0622.
Take `CN(C)c1ccc(C(O)C2C=CC3C(=O)N(c4ccccc4)C(=O)C3N2Nc2ccc([N+](=O)[O-])cc2)cc1` (stereo not given): the z-score is -0.455 in assay [1]; -1.25 in assay [2]; 0.583 in assay [3]; -0.676 in assay [4]; -0.215 in assay [5]; -1.01 in [6]. For the same molecule, the z-score is -2.19 (inactive) in assay [7]; -0.296 in [8]; -0.907 in [9]; -0.272 (inactive) in assay [10]; -0.529 in assay [11]; -0.491 (inactive) in [12]. In addition, the z-score was -0.96 (inactive) in [13]; 0.617 (inactive) in [15]; 0.706 (inactive) in assay [16]; -0.876 (inactive) in assay [17]; -0.914 (inactive) in [18]; -1.41 in assay [19]. Further, the composite z-score is 0.835 (inactive) in assay [14] and -0.359 in assay [20].
Regarding `C=CCOC(=O)[C@H]1[C@@H]2C(=O)O[C@@H](c3ccccc3)[C@@H](c3ccccc3)N2[C@@H](c2ccc(OCCOC(=O)[C@@H]3C[C@@H]4C(=O)N5CCC[C@H]5C(=O)N4[C@@H]3c3ccc(O)cc3)cc2)[C@]12C(=O)Nc1ccc(I)cc12`, the z-score in [1] is -0.455; in assay [2] it was 0.276; in assay [3], 0.018; in assay [4], 0.0967; in assay [5] it was -0.0749; in assay [6] it was -1.24. For the same molecule, the z-score in [7] was 0.88 (inactive); in assay [8] it was -0.655; in [9], -1.37; in [10] it was -0.273 (inactive); in [11], -0.384; in [12], 1.04 (inactive). The z-score in assay [13] was -0.996 (inactive); in assay [15], 3.91 (inactive); in assay [16], 1.08 (inactive); in [17], -0.102 (inactive); in [18], 0.0802 (inactive); in assay [19], -0.686. Further, the values for the composite z-score in [14] and in assay [20] were -1.13 (inactive) and -0.083, respectively.
As to `CCC[C@@H]1C[C@@]1(CCC)[C@@H](NC(=O)OCc1ccccc1)c1ccc(-c2ccccc2)cc1`, the z-score in assay [1] was -1.15; in assay [2], -1.15; in [3], 0.0422; in assay [4], -0.625; in assay [5], -1.43; in [6], -0.862. In addition, the z-score in assay [7] is 0.258 (inactive); in assay [8], -0.325; in assay [9], -1.19; in [10] it was 2.39 (inactive); in assay [11] it was 2.43; in [12], -2.75 (inactive). Besides, the z-score in [13] is 0.879 (inactive); in assay [15], 0.191 (inactive); in assay [16], 0.259 (inactive); in assay [17], 0.358 (inactive); in [18], 0.492 (inactive); in [19], 1.72. Besides, the composite z-score in assay [14] was -0.251 (inactive); in assay [20], -0.0669.
Regarding `Cc1ccc(S[C@]2(C(=O)O)CC(=O)N(Cc3ccccc3Cl)[C@@H]2c2ccc(CO)cc2I)cc1`, the z-score is -0.794 in assay [1]; -0.551 in [2]; -0.828 in assay [3]; -2.94 in assay [4]; -2.92 in [5]; -0.508 in assay [6]. Moreover, the z-score in assay [7] is -1.14 (inactive); in [8], -0.615; in assay [9], -0.589; in assay [10], 0.459 (inactive); in [11], 0.457; in assay [12] it was -3.19 (inactive). In addition, the z-score was -3.07 (inactive) in assay [13]; 1.15 (inactive) in [15]; -0.78 (inactive) in [16]; 0.0071 (inactive) in [17]; -0.26 (inactive) in [18]; -2.19 in assay [19]. Further, the composite z-score in assay [14] is 0.297 (inactive); in [20], -0.0388.
In the case of `CC(C)[Si](C#CCCCC#N)(O[C@H](c1ccccc1)c1cn([C@H](CO)Cc2ccccc2)nn1)C(C)C`, the z-score in assay [1] is 0.773; in assay [2] it was -0.0379; in [3], -0.0933; in assay [4], 0.172; in [5], 0.231; in assay [6] it was 0.0258. Also, the z-score in assay [7] is -0.393 (inactive); in [8] it was 0.266; in [9], -1.47; in [10], 0.723 (inactive); in assay [11] it was 0.374; in [12], -9.13 (active). The z-score was 0.288 (inactive) in [13]; 1.44 (inactive) in [15]; -1.8 (inactive) in assay [16]; 0.178 (inactive) in assay [17]; 0.362 (inactive) in [18]; 0.289 in assay [19]. Besides, the composite z-score is -0.804 (inactive) in assay [14] and -0.111 in assay [20].
As for `COC(=O)[C@@]1(Cc2ccc(F)cc2)[C@H]2c3cc(C(=O)N(C)C)n(CCc4ccc(O)c(OC)c4)c3C[C@H]2CN1C(=O)c1ccccc1`, the z-score in assay [1] is 0.558; in [2], -0.306; in assay [3] it was 0.364; in assay [4] it was -0.254; in [5] it was -0.364; in assay [6] it was -0.27. Besides, the z-score in [7] is -0.763 (inactive); in assay [8], -0.266; in assay [9] it was 0.564; in assay [10], -0.905 (inactive); in assay [11], -0.275; in assay [12] it was 0.358 (inactive). For the same molecule, the z-score in [13] is -0.0883 (inactive); in [15], -0.263 (inactive); in assay [16] it was 0.898 (inactive); in assay [17], -0.952 (inactive); in [18], -0.574 (inactive); in [19], 0.28. In addition, the figures for the composite z-score in assay [14] and in assay [20] were 0.124 (inactive) and -0.196, respectively.
For the molecule `COc1cccc(/C=C/C=O)c1`, the z-score in [1] was 0.482; in assay [2], -0.132; in assay [3] it was 0.844; in assay [4], -1.38; in assay [5], -0.803; in [6], 1.04. Moreover, the z-score is 0.532 (inactive) in [7]; -0.109 in assay [8]; -0.253 in assay [9]; 0.336 (inactive) in [10]; 0.445 in assay [11]; -6.49 (inactive) in [12]. Further, the z-score in assay [13] was -0.687 (inactive); in [15] it was -0.131 (inactive); in assay [16], 0.0721 (inactive); in assay [17] it was 0.635 (inactive); in assay [18], 0.403 (inactive); in assay [19] it was 0.884. In addition, the figures for the composite z-score in assay [14] and in [20] were -0.0136 (inactive) and -0.0224, respectively.
